ssDAF12 agonist: activators of S. stercoralis DAF-12 nuclear receptor. HEK293 ssDAF-12/GRIP1 lit1-tk-luc reporter, luminescence; % of 3 µM dafachronic acid response. activation, % at 6.8 µM. hit rate 1% among 370,000;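 active means activation above the mean over all tested compounds plus 3 SD, cut at about 0.9% in these data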;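 further: 0% = DMSO-only wells and 100% = 3 µM delta7-dafachronic acid wells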
APP 5'UTR act: activates APP 5'UTR luciferase reporter; hit rate 1% among 190,000; AID 1276; SH-SY5Y APP 5'UTR luciferase reporter, luminescence; zero percent = DMSO vehicle wells; activation, % at 2 µM;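 active means activation above a set limit, based on mean plus 3 SD of controls, cut at about 140% in these data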
NF-kB expr up: compounds increasing NF-kB expression in human neuronal cells; hit rate 1.6% among 190,000; NF-kB reporter expression; hits give high values; fold change at 12.5 µM; in the data active means fold change above about 3.3
hgDAF12 agonist: activates the H. glycines DAF-12 receptor ligand-binding domain; HEK293 GAL4-hgDAF12 UAS-luciferase reporter, agonist luminescence; normalized to butyrate control; activation, % at 6.8 µM; hit rate 1.8% among 370,000; AID 687014;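 active means activation above a cutoff set at the mean of all screened compounds plus 3 SD, cut at about 10% in these data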;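 further: 0% = DMSO wells and 100% = sodium butyrate wells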
hcDAF12 agonist: activates DAF-12 receptor from parasite H. contortus; HEK293 hcDAF-12 lit1-tk-luc reporter, luminescence; 0% DMSO, 100% Δ7-dafachronic acid; hit rate 1.4% among 370,000; activation, % at 6.8 µM;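 active means activation above the mean of all tested compounds plus 3 SD, cut at about 5.5% in these data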;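 further: 100% = response to 3 µM Δ7-dafachronic acid high control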
Numbers without * were called inactive; . = no result given. A selection: hits, their analogues and other compounds. The true share with any hit is near 3.4%.

SMILES	ssDAF12 agonist	APP 5'UTR act	NF-kB expr up	hgDAF12 agonist	hcDAF12 agonist
CCOC(=O)c1sc(-c2ccc(Br)cc2)cc1N	0.6	77.0	2.5	10.7*	4.0
CCN(CC)C(=O)CC[C@@H]1CC[C@]2(CCCN(C(=O)c3ccco3)C2)O1	-0.4	.	.	-2.1	-1.4
Cc1ccc(Cc2c(-c3ccc(C#N)cc3)nc3c(C)cc(Br)cn23)cc1	1.0*	.	.	3.8	-0.4
Cc1cc2nc(-c3ccc(Cl)cc3)c(Cc3cccc(Cl)c3)n2c(C)c1Br	1.1*	.	.	2.6	2.5
CC(C)c1ccccc1-n1c(SCC(=O)N2CCc3ccccc3C2)nc2ccccc2c1=O	-2.0	3.9	0.53	-8.3	-2.4
O=C(OCC(F)(F)F)c1cccc(COc2ccc3ccccc3c2)c1	0.4	-44.0	8.14*	14.6*	6.1*
COC(=O)[C@H](CC(C)C)N(CCc1cn(Cc2ccc(C)cc2)nn1)S(=O)(=O)c1ccccc1Br	-1.1	.	.	-1.4	-1.4
COc1ccc(-c2nnc(SCc3ccccc3F)o2)cc1OC	-1.2	90.6	2.04	6.7	-0.1
CCN(CC)c1ccc(NC(=O)c2ccco2)c(C)c1	-1.4	8.9	1.72	2.7	-0.4
Nc1nc(CSc2ccccn2)nc(Nc2ccccc2)n1	0.7	134.2	4.7*	10.9*	4.7
COc1cccc(-c2ccc(CC[C@H]3O[C@H]4CC[C@@H](CO)O[C@H]4C[C@H]3NC(=O)c3cnccn3)cc2)c1	-1.3	.	.	2.4	-3.3
CCOC(=O)[C@H]1[C@H]2COc3ccc(OC)cc3[C@@H]2N2C(=O)CN(CCc3c[nH]c4ccccc34)C(=O)[C@@]12C	1.0*	.	.	-1.3	4.9
Nn1c(SCc2cccc3ccccc23)nnc1-c1n[nH]c2c1CCC2	-1.5	.	.	-3.3	-4.0
Cn1c(SCC(=O)N=Nc2c(O)[nH]c3ccccc23)nc2ccccc21	.	13.9	1	.	.
O=C(Nc1ccc(Cl)cc1)c1ccc2sc([C@@H]3O[C@H](CO)[C@@H](O)[C@H]3O)nc2c1	0.1	.	.	11.1*	3.6
COC(=O)[C@]12C[C@H](CC(=O)NCC34CC5CC(CC(C5)C3)C4)C(=O)N(Cc3ccccc3)C1=C[C@H](COCc1ccccc1)O[C@@H]2C	-1.6	.	.	0.2	-2.5
CSc1ccc(/C=N/Nc2cccc(C(=O)O)c2)cc1	.	-8.5	18.3*	.	.
Cc1ccc(C)c(S(=O)(=O)N2CCN(c3ncccn3)CC2)c1	-0.8	-9.4	4.82*	0.1	0.7
CC1CCc2nc(NC(=O)C3COc4ccccc4O3)sc2C1 (centres undefined)	-2.3	167.8*	1.36	-13.4	-2.7
CC1(C)Nc2ccccc2C(=O)N1NC(=O)c1ccccc1	0.3	19.4	0.94	5.0	5.7*
COC(=O)C(C(=O)OC)C1OC23CN(S(=O)(=O)c4ccc(C)cc4)C=CC2(C)C3c2ccccc21 (centres undefined)	-0.9	.	.	4.4	-3.7
COc1ccc(NC(=O)/C(C#N)=C\c2ccc(N3CCOCC3)o2)cc1	-0.7	47.0	1.3	12.8*	0.8
CCC(=O)N(Cc1ccccc1)c1ccccc1C(=O)Nc1cc(OC)ccc1OC	-1.6	.	.	4.3	-1.9
COc1ccc(-c2cnc3ccccc3n2)cc1NC(=O)CNC(=O)c1ccccc1	1.2*	.	.	5.7	2.0
O=c1c2ccccc2nnn1COc1ccc(F)cc1Cl	-1.5	24.9	2.33	4.3	1.3
SMILES	ssDAF12 agonist	APP 5'UTR act	NF-kB expr up	hgDAF12 agonist	hcDAF12 agonist
O=C(/C=C/c1ccccc1)Nc1cccnc1Cl	1.8*	.	.	9.7	2.0
COc1ccc(-c2cc(-c3ccc(OC)c(OC)c3)n[nH]2)c(O)c1	-0.5	126.6	4.05*	7.1	1.6
CC1=CCC(COC(=O)Nc2ccccc2)CC1 (centres undefined)	-0.1	94.5	3.04	11.0*	2.2
O=C(NCCc1c[nH]c2ccccc12)[C@H](Cc1c[nH]c2ccccc12)NC1(C(=O)NC2CCCCC2)CCCCCCC1	-0.5	.	.	-1.4	1.5
Nc1nc2ccccc2n1C(=O)c1ccccc1	-0.1	161.3*	3.2	12.3*	5.6*
COc1cccc(OCc2cc(C(=O)NC3CCOCC3)no2)c1	-0.6	.	.	7.0	2.5
CC(C)(C)c1ccc(C(=O)CC(=O)c2cc(Cl)ccc2O)cc1	-0.7	43.6	1.46	5.9	1.3
O=C1NC(=Nc2ccccc2)S/C1=C\c1cccs1	1.4*	.	.	6.7	4.6
CCCCOCCCNC(=O)C[C@@H]1C(=O)N2CCCC3=C2[C@@]1(C(=O)OCC)CCC3	-1.6	.	.	1.4	1.3
O=C(CSc1nnc(-c2cccs2)o1)Nc1cc(Cl)cc(Cl)c1	-1.0	.	.	0.3	0.2
COc1ccccc1NC(=O)c1ccc(COc2ccc3c(c2)CCC3)cc1	-0.5	32.4	1.01	0.9	0.8
Cc1c(C(=O)Nc2ccncc2)oc2ccccc12	-1.8	26.8	1	-1.3	0.7
Cc1ccccc1CN1CCCCC(NC(=O)c2ccc(Br)cc2)C1=O (centres undefined)	-2.0	.	.	-1.6	-5.9
C=C(C)CNC(=O)CCc1nnc(Cc2cccc(C(F)(F)F)c2)o1	1.0*	57.1	2.67	10.1	1.5
O=C(Nc1ccc(Cl)cc1)c1ccc2snnc2c1	-0.5	.	.	10.9*	6.2*
COc1ccc(C)c2sc(N(CCN(C)C)C(=O)/C=C/c3cccs3)nc12	1.2*	.	.	0.9	6.1*
C[C@@H]1CN([C@@H](C)CO)C(=O)c2cccc(NC(=O)Nc3cccc4ccccc34)c2O[C@H]1CN(C)S(=O)(=O)c1ccc(Cl)cc1	-1.5	.	.	-5.6	-0.8
COC(=O)[C@H](Cc1ccccc1)NC(=O)[C@H]1O[C@@H](n2cnc3c(=O)[nH]c(N)nc32)[C@H](O)[C@@H]1O	-0.5	.	.	-0.1	-1.2
Cc1nc(NC(=O)c2cncc(Br)c2)ccc1Br	-1.2	.	.	0.6	-2.5
Cc1ccc(C(=O)NC2CCc3ccccc3C2=O)cc1 (centres undefined)	-0.7	155.6*	3.92*	13.2*	3.3
CC(COc1ccccc1)N1CCC(CO)(Cc2ccccc2)CC1 (centres undefined)	-0.7	26.7	4.39*	-1.1	-2.2
CCCCNC(=O)C1CC(c2cccc([N+](=O)[O-])c2)=NO1 (centres undefined)	0.1	50.2	3.5*	7.9	4.2
Cc1nc2ccc(C(=O)Nc3ccccc3Cl)cc2s1	-0.9	.	.	10.7*	0.7
N/C(Cc1cccc2ccccc12)=N\O	-0.4	.	.	2.1	5.7*
O=C(Nc1cc2c(cc1Br)OCCCO2)c1ccccc1	0.9	113.9	3.13	10.5*	4.0
CCc1c(C)nc(SCC(=O)NNC(=O)c2ccco2)[nH]c1=O	-0.2	.	.	2.1	6.0*

Source: PubChem BioAssay (several laboratories)
